{"source": "PubChem BioAssay AID504444", "about": "(National Center for Advancing Translational Sciences (NCATS), 2011)", "note": "Hit rate of the full screen: of about 360,000 compounds, about 7,500 (2.1%) were called active. Another 20% or so got no clear call; they are omitted. This excerpt belongs to a sample that is enriched for actives. A number with no mark means an inactive call. The call rests on the fitted dose curve; in most records, active means well fitted inhibition curve with a large enough effect; inconclusive means small, poorly fitted or top-dose-only effect, or effect the other way; inactive means flat fitted curve, though single readings scatter. On the % scale 0 is the no-effect control and ±100 the full control effect; potency means the concentration at half of the fitted maximal effect.", "data": [{"assay": "Nrf2 qHTS screen for inhibitors; further: nearly all actives have a fitted effect of over 60% in size", "conditions": "A549 ARE-Fluc reporter, luciferase luminescence, 18-24 h; series mostly up to 46 µM; activity change, negative = inhibition: at the top concentration", "in_short": "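Reporter: ARE-Fluc in A549. Exposure: 18-24 h, 37 °C, 5% CO2, 5% FBS OPTI-MEM. Readouts: fluorescent cytotoxicity (CellTiter-Fluor), then luminescent Nrf2 signal after BugLite.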", "values": [{"smiles": "CCOC(=O)c1ccc(NC(=O)C2CC(=O)N(c3ccc(C(C)C)cc3)C2)cc1", "note": "(stereo not drawn)", "activity change, negative = inhibition": "-5.85%"}, {"smiles": "Clc1ccc2c(c1)C1=C(C(c3ccncc3)O2)C(c2ccc(Br)cc2)n2ncnc2N1", "note": "(stereo not drawn)", "Potency": "13 µM (active)"}, {"smiles": "CC(Nc1ccc([N+](=O)[O-])cc1[N+](=O)[O-])c1ccccc1", "note": "(stereo not drawn)", "activity change, negative = inhibition": "-22.7%"}, {"smiles": "O=C(c1cc(C(=O)N2CCN(c3ccc(F)cc3)CC2)cc([N+](=O)[O-])c1)N1CCN(c2ccc(F)cc2)CC1", "Potency": "18.4 µM (active)"}, {"smiles": "O=C(c1ccco1)N(Cc1cccs1)c1ccc(O)cc1", "activity change, negative = inhibition": "-5.51%"}, {"smiles": "CC(=O)Nc1ccc(-c2csc(NC(=O)Nc3ccccc3)n2)cc1", "Potency": "16.4 µM (active)"}, {"smiles": "O=S(=O)(c1cccc(C(F)(F)F)c1)N1CCN(c2nc(-c3cccs3)nc3ccccc23)CC1", "activity change, negative = inhibition": "-4.82%"}, {"smiles": "Cc1cccc(C)c1NC(=O)COC(=O)c1ccccc1O", "activity change, negative = inhibition": "2%"}, {"smiles": "N/C(=N\\S(=O)(=O)c1cc(C(F)(F)F)cc(C(F)(F)F)c1)c1cccs1", "Potency": "20.6 µM (active)"}, {"smiles": "O=c1[nH]c(=O)c2nc3ccccc3nc2[nH]1", "activity change, negative = inhibition": "10.6%"}, {"smiles": "COc1cccc(N2CCN(S(=O)(=O)c3cc(Br)cc4c3N(C(=O)C3CC3)CC4)CC2)c1", "activity change, negative = inhibition": "-6.76% [at 9.27 µM]"}, {"smiles": "COc1ccc(C2NCCCC2c2ccccc2)cc1", "note": "(stereo not drawn)", "activity change, negative = inhibition": "7.75%"}, {"smiles": "C=CCNC(=O)c1ccccc1NC(=O)c1ccc(Cl)c(S(=O)(=O)Nc2cccc(C)c2C)c1", "Potency": "9.2 µM (active)"}, {"smiles": "COc1ccc(-n2nnnc2SCC(=O)NCc2cccs2)cc1", "activity change, negative = inhibition": "1.52%"}, {"smiles": "Cc1cc(Br)ccc1NC(=O)c1cnc(N2CCN(c3ccccn3)CC2)c2ccccc12", "Potency": "11.6 µM (active)"}, {"smiles": "CCOc1ccccc1NC(=S)C(=C([O-])c1ccc2c(c1)OCCO2)[n+]1ccc(CC)cc1", "activity change, negative = inhibition": "4.22%"}, {"smiles": "CCn1ccnc1CN(C)C(=O)c1cc(COc2ccc(-n3cncn3)cc2)on1", "activity change, negative = inhibition": "-12.5%"}, {"smiles": "CSCc1nnc(NC(=O)c2ccc(S(=O)(=O)N3CCCCC3C)cc2)o1", "note": "(stereo not drawn)", "Potency": "20.6 µM (active)"}, {"smiles": "Cc1ccc(NC(=O)C2CC2)cc1S(=O)(=O)N1CCOCC1", "activity change, negative = inhibition": "3.69%"}, {"smiles": "CN(C)C(=O)c1coc2nc3ccccc3nc12", "activity change, negative = inhibition": "0.918%"}, {"smiles": "CCOc1ccc(NC(=O)c2c(NC(=O)Cc3ccccc3)sc3c2CCCCC3)cc1", "activity change, negative = inhibition": "-17.2%"}, {"smiles": "CC(=O)c1cccc(NC(=O)c2cc(C)nn2-c2ccccc2)c1", "activity change, negative = inhibition": "10.8%"}, {"smiles": "COc1ccc(Cl)cc1NC(=O)CN(C)CC(=O)Nc1ccc2c(c1)OCO2", "activity change, negative = inhibition": "-16%"}, {"smiles": "CC(OC(=O)c1cc2ccccc2[nH]1)C(=O)N(C)c1ccccc1", "note": "(stereo not drawn)", "activity change, negative = inhibition": "-3.45%"}, {"smiles": "CCCSc1ccc([C@H]2N[C@@](Cc3ccccc3)(C(=O)OC)[C@H]3C(=O)N(C)C(=O)[C@@H]23)cc1", "activity change, negative = inhibition": "-4.83%"}, {"smiles": "NS(=O)(=O)c1ccc(CCNc2nc(C(F)(F)F)nc3ccccc23)cc1", "Potency": "23.1 µM (active)"}, {"smiles": "COc1ccc(CCN2CC(C(=O)OCC(=O)NCc3ccccc3Cl)CC2=O)cc1OC", "note": "(stereo not drawn)", "activity change, negative = inhibition": "4.36%"}, {"smiles": "CCOc1cccc2c1N[C@@H](c1ccc(C(=O)O)cc1)[C@H]1CC=C[C@@H]21", "activity change, negative = inhibition": "4.95%"}, {"smiles": "Cc1ccc(CNC(=O)Cn2cnc3c(NCc4ccccc4)ncnc32)o1", "activity change, negative = inhibition": "-7.86%"}, {"smiles": "CCOC(=O)c1ccc(NC(=O)C2CC(=O)NC(=Nc3ccc(C)c(C)c3)S2)cc1", "note": "(stereo not drawn)", "activity change, negative = inhibition": "2.13%"}, {"smiles": "CCOc1ccc(NC(=O)CCC(=O)N2CC(C)Oc3ccc(C)cc32)cc1", "note": "(stereo not drawn)", "activity change, negative = inhibition": "1.09%"}, {"smiles": "CCC(=O)NC(Nc1nc2ccc(C)cc2s1)(C(=O)OC)C(F)(F)F", "note": "(stereo not drawn)", "activity change, negative = inhibition": "4.39%"}, {"smiles": "COc1ccc(Cl)cc1NC(=O)Cn1c(=O)c2ccccc2n2nncc12", "activity change, negative = inhibition": "-1.31%"}, {"smiles": "COc1ccc(CCNc2cc(N3CCN(C(=O)c4ccccc4OC)CC3)ccc2[N+](=O)[O-])cc1OC", "Potency": "5.8 µM (active)"}, {"smiles": "CCCOC(=O)c1[nH]c2c(c1C)C(=O)CC(c1cccs1)C2", "note": "(stereo not drawn)", "activity change, negative = inhibition": "2.43%"}, {"smiles": "Cc1cc([N+](=O)[O-])c(=O)[nH]c1C", "activity change, negative = inhibition": "-28.4%"}, {"smiles": "COC(=O)c1cccc(N2C(=O)C3C4C=CC(CC4)C3C2=O)c1", "note": "(stereo not drawn)", "activity change, negative = inhibition": "0.177%"}, {"smiles": "O=C(NCCC(=O)N1O[C@@H]2C=C[C@H]1C2)OCC1c2ccccc2-c2ccccc21", "activity change, negative = inhibition": "12%"}, {"smiles": "CC(=O)N1c2ccc(S(=O)(=O)N3CCCC(C(=O)Nc4cccc(Cl)c4)C3)cc2CC1C", "note": "(stereo not drawn)", "Potency": "6.51 µM (active)"}, {"smiles": "C=CCn1c(=O)c2ccccc2n2c(SCC(=O)N3CCCc4ccccc43)nnc12", "activity change, negative = inhibition": "-0.965%"}, {"smiles": "Cc1ccc(C)c(N2CCN(CCCNC(=O)Nc3ccc(Cl)cc3)CC2)c1", "activity change, negative = inhibition": "10.3%"}, {"smiles": "Cc1noc(C)c1NC(=O)Nc1ccc2c(c1)C(=O)N([C@H](C)CO)C[C@H](C)[C@@H](CN(C)C(=O)Nc1ccc(C(F)(F)F)cc1)O2", "activity change, negative = inhibition": "-5.04%"}, {"smiles": "Cc1cccc(CSc2nc3ccncc3n2Cc2ccc(C(=O)O)cc2)c1", "activity change, negative = inhibition": "6.25%"}, {"smiles": "O=C(Nc1ccc(S(=O)(=O)N2CCCCCC2)cc1)c1c(F)cccc1F", "activity change, negative = inhibition": "-17.6%"}, {"smiles": "CC(=O)c1nc2ccccc2n1Cc1ccccc1", "activity change, negative = inhibition": "16%"}, {"smiles": "CC(C[N+](C)(C)C)OC(N)=O", "note": "(stereo not drawn)", "activity change, negative = inhibition": "0.44%"}, {"smiles": "O=C(Nc1nnc(-c2ccccc2)o1)c1cccc(S(=O)(=O)N2CCOCC2)c1", "Potency": "20.6 µM (active)"}, {"smiles": "Oc1ccccc1-c1nc2ccc(Cl)cn2c1Nc1ccc2c(c1)OCCO2", "activity change, negative = inhibition": "18.1%"}, {"smiles": "CCC(=O)Nc1c(S(=O)(=O)c2ccccc2)c2nc3ccccc3nc2n1Cc1ccccc1", "Potency": "14.6 µM (active)"}, {"smiles": "CCOC(=O)C1CCN(C(=O)CN2C(=O)NC(C)(c3ccc4cc(OC)ccc4c3)C2=O)CC1", "note": "(stereo not drawn)", "activity change, negative = inhibition": "-3.88%"}, {"smiles": "CCS(=O)(=O)c1nc(S(=O)(=O)c2ccc(C)cc2)c(NCc2ccc(Cl)cc2)s1", "activity change, negative = inhibition": "-1.83%"}, {"smiles": "Cn1c(=O)c2c(nc(NCCc3ccccc3)n2Cc2ccccc2Br)n(C)c1=O", "activity change, negative = inhibition": "-3.57%"}, {"smiles": "COCCn1c(SCC(=O)Nc2ccccc2F)nc2c(c1=O)SCC2", "Potency": "4.11 µM (active)"}, {"smiles": "CCn1cc(C(=O)N2CCN(c3cc(Cl)ccc3C)CC2)c(=O)c2cc(S(=O)(=O)N3CCCC3)ccc21", "activity change, negative = inhibition": "-10.7%"}, {"smiles": "Cc1ccc(-c2nn(CCC(=O)Nc3ccc(Cl)c(Cl)c3)c(=O)c3ccccc23)cc1", "activity change, negative = inhibition": "-4.96%"}, {"smiles": "Cc1cccc(NC(=S)N2CCC(C(=O)c3ccc(F)cc3)CC2)c1", "Potency": "inactive"}, {"smiles": "COc1ccc(CNC(=O)COc2ccccc2C(=O)c2cnn(-c3ccccc3)c2)cc1OC", "activity change, negative = inhibition": "-7.75%"}, {"smiles": "Cc1ccc(-c2cc(C(=O)Oc3ccccc3Cl)no2)cc1C", "activity change, negative = inhibition": "12.8%"}, {"smiles": "Cc1ccc(OCc2nc(C#N)c(N3CCCC3)o2)cc1", "activity change, negative = inhibition": "-20.5%"}, {"smiles": "Cc1c(Cl)cccc1-c1ccc(CNCCCSc2nnnn2C)o1", "activity change, negative = inhibition": "-9.22%"}, {"smiles": "CN1CCOC1c1ccc(C2OCCN2C)cc1", "note": "(stereo not drawn)", "activity change, negative = inhibition": "0.88%"}, {"smiles": "Cc1c(Cl)cccc1NC(=O)Cn1cc(C(=O)c2cccs2)c2ccccc21", "Potency": "6.51 µM (active)"}, {"smiles": "Cc1ccc(C)c(N2CCN(C(=O)Cn3ncc4c(=O)oc5ccc(C)cc5c43)CC2)c1", "activity change, negative = inhibition": "-1.2%"}, {"smiles": "C=CC(COCc1ccccc1)N(CC(=O)OC)S(=O)(=O)c1cc(Br)ccc1OC", "note": "(stereo not drawn)", "activity change, negative = inhibition": "-14.9%"}, {"smiles": "O=C(Nc1ccncc1)Nc1ccc(F)cc1", "activity change, negative = inhibition": "22.6%"}, {"smiles": "CCOC(=O)c1ccc(NC(=O)C2CC(=O)N(c3ccc4c(c3)OCCO4)C2)cc1", "note": "(stereo not drawn)", "activity change, negative = inhibition": "-15.5%"}, {"smiles": "CC(=O)c1c(C)[nH]c(C(=O)OCC(=O)Nc2cc(S(=O)(=O)N3CCCCC3)ccc2C)c1C", "activity change, negative = inhibition": "-24%"}, {"smiles": "CC(=O)c1c(C)[nH]c(C(=O)OCC(=O)Nc2c(C)cccc2C)c1C", "Potency": "13 µM (active)"}]}]}
